This is part of a sample that, as a whole, favours compounds with a hit. Of some 83,000 tested, about 20% had one in any assay.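 Testing used 96-well plates and a 48-hour single-concentration exposure. Example: -40 means 40% of the starting cells died.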 Unmarked numbers belong to inactive results. Activity calls are given as the source filed them.

The assay relates to SNB-75 CNS. The experiment in a line: NCI-60 one-dose screen, 48 h (100 = growth as untreated, 0 = no growth, -100 = all killed). To be noted: 10 µM unless noted. The method, then:
Growth inhibition of the SNB-75 human tumor cell line is measured as a screen for anti-cancer activity. Cells are grown in 96 well plates and exposed to the test compound for 48 hours. Compounds are tested at a single concentration, which is 10^-5 M for most compounds. The reported endpoint is percent growth (GI% or GIPRCNT), where numbers from 0 - 100% represent growth inhibition, and numbers from -100% - 0 represent cell death. For example, a value of 40 represents 60% growth inhibition. A value of 0 means no net growth occurred over the course of the experiment. A value of -40 indicates 40% of cells at the beginning of the experiment died by the end of the experiment. A value of -100 means all cells are dead at the end of the experiment.
NCI-60 Human Tumor Cell Lines Screen was performed using the standard one-dose NCI protocol, which is described in more detail at https://dtp.cancer.gov/discovery_development/nci-60/default.htm.
Compounds with GIPRCNT values below 10 were considered active. Activity score was based on GIPRCNT using the following formula: […]
Score is 0 for GIPRCNT values of 100 or above, 50 for GIPRCNT values of 0, and 100 for GIPRCNT values of -100.
As for `N#CC1=C(N)Oc2c(sc3c(Br)cccc23)C1c1ccc([N+](=O)[O-])cc1` (stereo not given), the growth is 25.8%.

As to `N#Cc1c(-c2ccc(Cl)cc2)nc2c(c(-c3ccccc3)nn2-c2ccccc2)c1-c1ccc(O)cc1`, the growth is 42.6%.

With `CN1CCN(Cc2ccc(NC(=O)c3cncc(C#Cc4cnccc4C#N)c3)cc2C(F)(F)F)CC1`, the growth was 122%.

`CCC(=O)Nc1ccc(-c2nc(-c3cccc(OC)c3)c(-c3ccnc(Br)c3)[nH]2)cc1`: the growth is 15.9%.

In the case of `CN(C)c1ccc2nc3ccc(=[N+](C)C)c([N+](=O)[O-])c-3sc2c1`, the growth is 91.6%.

For the compound `CCCCCCn1c(-c2ccc(C(=O)O/N=C(\N)c3ccc4c(c3)OCO4)cc2)nc(-c2ccccc2)c1-c1ccccc1`, the growth is -6.91% (active).

In the case of `CC1=NN(c2ccc(S(=O)(=O)O)cc2)C(=O)C1N=Nc1ccc(-c2ccc(N=Nc3ccc(OS(=O)(=O)c4ccc(C)cc4)cc3)c(S(=O)(=O)O)c2)cc1` (stereo not given), the growth is 78.8%.

`CC(=O)CC(c1ccccc1)c1c(C)[nH]c2ccccc12` (stereo not given): the growth is 60.3%.

As to `CN1CCN(c2ccc(-c3ccc4ncc(C#N)c(Nc5ccc(F)c(Cl)c5)c4c3)cn2)CC1`, the growth was 64.1%.

With `O=c1c2cc(F)ccc2sc2c(N3CCNCC3)nc3ccc(F)cc3c12`, the growth was 53.9%.

For the compound `CCCCCCNC(=O)Oc1ccc(/C(=C(\C)c2ccc(Cl)cc2)c2ccc(OCCCN(C)C)cc2)cc1`, the growth was 79.1%.

On to `C[N+]1=C(/C=C/c2ccc(O)c3ncccc23)C(C)(C)c2ccccc21`, for which the growth is 30.8%.

For the compound `CCOC(=O)NCCc1ccccc1`, the growth was 78.7%.

For the compound `Cc1nn(-c2ccccc2)c(-n2ccnc2)c1/C=N/Nc1nc(-c2ccc(Cl)c(Cl)c2)cs1`, the growth was -2.39% (active).

On to `COc1ccc(-c2cnc3ccccc3n2)cc1`, for which the growth was 72.4%.

`CCCCCCn1c(-c2ccc(C(=O)O/N=C(\N)c3ccc4ccccc4c3)cc2)nc(-c2ccccc2)c1-c1ccccc1`: the growth was 16%.

In the case of `[O-][n+]1c2ccccc2[n+]([O-])c2c3ccccc3[nH]c21`, the growth is 82.6%.

Take `COc1ccc2[nH]c(-c3ccccc3)c(/C=C(\C#N)S(=O)(=O)c3ccccc3)c2c1`: the growth is 48.1%.

In the case of `COc1cc(/C=N/NC(=O)c2ccc(C)nc2)cc(OC)c1OC`, the growth was 79.4%.

As for `CCc1ccc2nc(NC(=O)Cc3csc(NC(=O)c4ccco4)n3)sc2c1`, the growth is 47.1%.

Turning to `COc1ccc(-c2nc3sc(-c4ccccc4)cn3n2)cc1`, the growth is 65.2%.

Turning to `COc1ccc(/C=C/c2c(C(=O)/C=C/c3ccc(C(F)(F)F)cc3)c(C)nc3ccccc23)cc1`, the growth was 25.6%.

With `Fc1cc2c(cc1Cl)N(c1ncnc3ccc(-c4cnc5cnccn45)cc13)CC2`, the growth was 69.2%.

As to `CCC(C)(c1cc(C(C)(C)C)c(O)c(C(C)(C)C)c1)c1cc(C(C)(C)C)c(O)c(C(C)(C)C)c1`, the growth is 83.4%.

Turning to `COc1cc(C2CC(c3ccc(SC)cc3)=NN2C(C)=O)cc(OC)c1OC` (stereo not given), the growth was 11.9%.

Consider `COc1cc(C(=O)N/N=C/c2cc3cc(OCc4ccccc4)ccc3nc2OC)cc(OC)c1OC`, for which the growth is 77.7%.

With `O=c1c2cc(F)ccc2sc2c(N3CCNCC3)nc3ccccc3c12`, the growth was 70.2%.

On to `Cc1ccc(C(=O)N/N=C/c2cccc(Oc3ccccc3)c2)cn1`, for which the growth is 65.7%.

For `c1ccc(-c2nc3nonc3nc2-c2ccccc2)cc1`, the growth was 65.4%.

With `O=c1c2cc(F)cc(Cl)c2sc2c(NCCCNCCO)nc3ccccc3c12`, the growth was 74.6%.

Turning to `O=[N+]([O-])c1ccc(Cl)c(-c2cc(CCCCO)on2)c1`, the growth was 81.7%.

Regarding `Cc1ccc(-c2nc(N3CCN(CC(=O)Nc4ccc(Cl)cc4)CC3)c3ccccc3n2)cc1`, the growth is 77.7%.

Consider `COc1ccc2sc3c(NCCCN(C)C)nc4ccccc4c3c(=O)c2c1`, for which the growth is 53.5%.

Turning to `Cc1cc(=O)oc2cc(OC(=O)N3CCN(C)CC3)ccc12`, the growth was 73.1%.

For `COc1ccccc1/C=C1\Oc2cc(OCCN3CCC(Cc4ccccc4)CC3)ccc2C1=O`, the growth was 83.6%.

As to `O=C1/C(=C/c2ccccc2[N+](=O)[O-])Oc2ccc(O)c(O)c21`, the growth is 65.9%.

With `CCCCNc1nc(NN2C(=O)c3cccc4cccc(c34)C2=O)nc(-n2cnc3ccccc32)n1`, the growth is 85.8%.

`CCCCCCCCCCCCCCCCCCOc1ccc(CC(=O)OCC[N+]2(C)CCCCC2)cc1`: the growth was 102%.

Turning to `Cc1nc2cnc(N)c(C#Cc3cncc(C(=O)Nc4ccc(CN5CCN(C)CC5)c(C(F)(F)F)c4)c3)c2nc1C`, the growth was -5.44% (active).

As for `CN(C)c1ccc(/C=N\Nc2cc(=O)[nH]c3ccc(Cl)cc23)cc1`, the growth was 78.4%.

These data come from PubChem BioAssay (NCI).
